These results are taken from PubChem BioAssay AID686979 (National Center for Advancing Translational Sciences (NCATS), 2013).

About 50,000 (12%) of roughly 420,000 compounds were called active. A call without a number means that no potency is given here. Another 26% or so got no clear call; they are omitted. Calls follow the shape of the dose curve; as a rule, active = well fitted inhibition curve with a large enough effect; inconclusive = small, poorly fitted or top-dose-only effect; inactive = flat fitted curve, though single readings scatter. This excerpt belongs to a sample that is enriched for actives.
Potency is read from the fitted curve at half-maximal effect.

The test is described as follows: qHTS for Inhibitors of human tyrosyl-DNA phosphodiesterase 1 (TDP1): qHTS in cells in presence of CPT. Also: nearly all actives have a fitted effect of over 55% in size. Conditions: chicken DT40 Tdp1-/-;hTDP1 cells + 20 nM CPT, ATP luminescence, 48 h; series mostly up to 46.2 µM. An outline of the steps:
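Cell growth measured by CellTiter-Glo luminescence after a minimum 48 h, 37 C compound exposure with 20 nM CPT in Tdp1-knockout DT40 cells stably expressing hTDP1, seeded 400/well; qHTS titration format.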
For orientation: qHTS replaces the single test concentration by a dilution series.
As to `CCCn1c(C)cc(-c2csc(NC(=O)CCc3nc4ccccc4c(=O)[nH]3)n2)c1C`, the Potency was 23.1 µM (active).

Regarding `Brc1ccc(-c2noc(-c3ccccc3)n2)o1`, the Potency result is “inactive”. The same measure for `O=C(c1cccs1)N(Cc1cc2ccccc2[nH]c1=O)CC1CCCO1` (centres undefined): “inactive”. As for `Cc1ccc(S(=O)(=O)N2CCCCC2)cc1NC(=O)CCNC(=O)c1ccccc1Cl`, the Potency entry was “inactive”.

In the case of `COc1ccc(N2CCN(C(=O)CSCc3nc(-c4ccccc4Cl)oc3C)CC2)cc1`, the Potency is 14.6 µM (active). In the case of `COc1cccc2sc(NNC(=O)c3nc4ccccc4s3)nc12`, the Potency was 5.17 µM (active). To `COCC(=O)N(C)C[C@H]1Oc2cc(Br)ccc2S(=O)(=O)N([C@H](C)CO)C[C@H]1C` belongs “inactive”; to `Nc1cccnc1Sc1ccccc1`, “inactive”; to `Cc1cccc(OCC(=O)NCCNC(=O)c2cccnc2)c1`, “inactive”. To `COc1cc(F)c(C2=CC(=O)CC(C)(C)C2)cc1F` belongs “inactive”; to `NC(=O)COc1ccc2c3c(c(=O)oc2c1)CCCCC3`, “inactive”; to `COc1ccc(CCNC(=O)CS(=O)(=O)Cc2nc(-c3ccc(C)cc3)oc2C)cc1OC`, “inactive”. `O=C(C1COc2ccccc2O1)N(Cc1cccnc1)c1nc2c(F)cc(F)cc2s1` (centres undefined): the Potency result is “inactive”. With `Cc1cc(S(=O)(=O)NCC(C)C)ccc1OCC(=O)NC1CC1`, the Potency entry is “inactive”. The same measure for `Cc1ccc(C)c(N2CCN(Cc3nnc(-c4ccccc4)o3)CC2)c1`: “inactive”. To `COc1cccc(-c2cc3nc4c(c(N5CCC6(CC5)OCCO6)n3n2)CCCC4)c1` belongs 23.1 µM (active). Consider `O=C(CCc1nc2ccccc2c(=O)[nH]1)OCC(=O)c1cccc(Cl)c1`, for which the Potency result is “inactive”. With `COc1cc(C(=O)NNC(=O)CN2C(=O)NC3(CCCC3)C2=O)cc(OC)c1OC`, the Potency result is “inactive”.

In the case of `Fc1ccc(-c2nc(Nc3cccc(Cl)c3)nc3c2COc2ccccc2-3)cc1`, the Potency entry was “inactive”.

With `COc1ccc(CNC(=O)C(C)n2nc(C)c3c(C)n(-c4ccccc4)nc3c2=O)c(OC)c1` (centres undefined), the Potency was 16.4 µM (active). Regarding `CC(C)=CCN1CCC2(CCc3ccccc32)CC1`, the Potency is 11.6 µM (active). The same measure for `CN1CCN(S(=O)(=O)c2cccc(C(=O)Nc3sccc3C#N)c2)CC1`: “inactive”. Take `Cc1c(C(=O)NCCN(C)C)oc2ccc(S(=O)(=O)N3CCCC3)cc12`: the Potency entry was “inactive”.

On to `Brc1ccccc1/C=N/Nc1nc2ccccc2o1`, for which the Potency result is “inactive”. Consider `O=C(c1ccc(F)cc1)C1CCN(Cc2cn[nH]c2-c2ccccc2)CC1`, for which the Potency entry was “inactive”. The same measure for `O=C(c1cccnc1NCc1ccccc1)N1CCOCC1`: “inactive”. Consider `CCN(Cc1ccncc1)C(=S)Nc1ccccc1C`, for which the Potency result is “inactive”. The same measure for `Cc1ccc(-n2ncc3c(=O)[nH]cnc32)c(C)c1`: “inactive”; for `Cc1c(C)n2c(SCC(=O)N3CCCC3)nnc2[nH]c1=O`: “inactive”; for `COc1cc(/C=C(\C#N)c2nc3ccccc3[nH]2)ccc1O`: 25.9 µM (active). To `S=C(NCCc1ccccc1)Nc1ccccc1` belongs “inactive”.

For `NC(=O)c1cc(-c2cccnc2)nc2ccc(Br)cc12`, the Potency result is “inactive”.

In the case of `C/C(=N/NC(=O)C1COc2ccccc2O1)c1ccco1` (centres undefined), the Potency result is “inactive”. To `O=C(NCc1nnnn1-c1ccc(Cl)cc1)c1ccc2c(c1)OCO2` belongs “inactive”; to `COc1ccc(OC)c(/C=N/NC(=O)c2ccc[n+](CC(=O)c3ccccc3)c2)c1`, “inactive”; to `CCOCCCN1C(=O)C2C(C(=O)Nc3ccc(OCC)cc3)C3C=CC2(O3)C1C(=O)NC1CCCCC1` (centres undefined), “inactive”.

Regarding `CC(=O)N/C(=C\c1ccccc1)C(=O)OC(C)C(=O)N(C)c1ccccc1` (centres undefined), the Potency result was “inactive”. To `CC(C)(C)c1nnc(NC(=O)C2c3ccccc3Oc3ccccc32)s1` belongs 23.1 µM (active); to `CCc1cc2cc(OC)ccc2nc1SCC(=O)Nc1cc(OC)c(OC)cc1C(=O)O`, “inactive”.

As for `CCOc1ccc(OCC)c(NC(=O)c2cc(C)nc3c2c(C)nn3-c2cccc(Cl)c2C)c1`, the Potency entry was “inactive”.

Turning to `Cn1c(=O)c2c(-c3ccccc3Br)n(Cc3ccccc3)cc2n(C)c1=O`, the Potency is 20.6 µM (active). To `NC1=CC(=O)C(=O)c2cccnc21` belongs 3.66 µM (active). As to `COc1cccc(CNCc2ccc3c(c2)OCO3)c1`, the Potency entry is “inactive”. To `CN(C)CCCN(C(=O)c1ccc(S(=O)(=O)N2CCCCCC2)cc1)c1nc2ccc(Br)cc2s1` belongs 11.6 µM (active). For the molecule `Cn1nc(-c2ccccc2)c2cc([N+](=O)[O-])ccc21`, the Potency entry is “inactive”. Consider `CCOc1ccccc1NC(=O)CCn1cnnn1`, for which the Potency entry was “inactive”.

Regarding `Cn1nc(C(F)(F)F)c(C(=O)Nc2cccc(C(F)(F)F)c2)c1SCc1ccc(Cl)cc1`, the Potency was 16.4 µM (active). Regarding `Cc1cccc(S(=O)(=O)N(C)C[C@H]2OCc3cnnn3CCCC(=O)N([C@@H](C)CO)C[C@H]2C)c1`, the Potency result is “inactive”. To `O=C(NCCOc1ccccc1)c1ccccc1` belongs “inactive”.

Turning to `CC(=O)c1sc(NC(=O)c2ccc(C)cc2)nc1C`, the Potency entry was “inactive”.

As for `C[C@H](CO)N1C[C@H](C)[C@@H](CN(C)S(=O)(=O)c2ccc(F)cc2)Oc2c(NC(=O)Nc3ccccc3)cccc2C1=O`, the Potency result is “inactive”. In the case of `COc1cc2nc(N3CCCN(C)CC3)nc(NC3CC3)c2cc1OC`, the Potency was 7.94 µM (active). With `COc1ccccc1N(CC(=O)Nc1ccccc1C(=O)N1CCCC1)S(C)(=O)=O`, the Potency entry was “inactive”. Turning to `CN(C)CCN(C(=O)CN1C(=O)c2ccccc2C1=O)c1nc2cc3c(cc2s1)OCCO3`, the Potency entry was “inactive”. For `CCCCn1nc(C(=O)OCC(=O)Nc2sccc2C(N)=O)c2ccccc2c1=O`, the Potency entry is “inactive”. In the case of `CC(C)n1c(O)c(N=Nc2ccccn2)c2ccccc21`, the Potency entry is “inactive”. On to `COc1cccc2cc(-c3nc(Cl)c4c5c(sc4n3)CC(C)CC5)c(=O)oc12` (centres undefined), for which the Potency entry was “inactive”.

Regarding `CCn1ccnc1CN(C)C(=O)c1cc(COc2ccc(Cl)cc2OC)on1`, the Potency entry is “inactive”. For `COc1ccc(CCNc2cc(N3CCN(C(=O)c4ccccc4OC)CC3)ccc2[N+](=O)[O-])cc1OC`, the Potency was 5.8 µM (active).

Take `COc1ccc(CN2C(=O)C(CC(=O)NCCCCc3ccccc3)CC(C(=O)N3CCOCC3)=C2C)cc1` (centres undefined): the Potency result was “inactive”. In the case of `CCN(CC)CCCNC(=O)CCn1nc(-c2ccc(Cl)cc2)ccc1=O`, the Potency result is “inactive”. To `CCOc1ccccc1CNC(=O)c1ccc2c(c1)nc1n2CCC(C)C1` (centres undefined) belongs “inactive”; to `CCOCCOC(=O)C1=C(C)NC(=O)NC1c1ccc2c(c1)OCO2` (centres undefined), “inactive”; to `CCC1(CC)C(=O)C2=C3C1[C@H](C(=O)OC)C=C(C(=O)OC)C[C@H]3[C@H]1C(=O)N(Cc3ccccc3)C(=O)[C@H]1[C@H]2C` (some centres undefined), 4.61 µM (active).
